Measured values taken from ChEMBL document CHEMBL4513146, “CO-ADD screening of Karazin Kharkiv National University (Ukraine) compounds”.
Measured potencies and affinities stand elsewhere.

Experiments:
Klebsiella pneumoniae = conditions: Concentration 32 ug.mL-1;; ASSAY_TEST Inhibition of Bacterial Growth; detection method Absorption (OD600); MEDIA CAMHB; plate type 384well; NBS; CORNING #3640; time 18 hr
Candida albicans = conditions: Concentration 32 ug.mL-1; ASSAY_TEST Inhibition of Fungal Growth; detection method Absorption (OD530)
Cryptococcus neoformans = conditions: Concentration 32 ug.mL-1; ASSAY_TEST Inhibition of Fungal Growth; detection method Resazurin; Absorption (OD600-OD570); plate type 384well; NBS; CORNING #3640

SMILES	Inhibition (Klebsiella pneumoniae) [%]	Inhibition (Candida albicans) [%]	Inhibition (Cryptococcus neoformans) [%]
CCOc1ccc(-n2ccn3c(SCC(=O)Nc4cc(Cl)ccc4OC)nnc3c2=O)cc1	12.81	1.86	-5.56
CCc1ccc(N(Cc2cccc(OC)c2)S(=O)(=O)c2cccn3c(C)nnc23)cc1	-1.7	-0.37	-7.84
COc1ccc(NC(=O)Cn2nc3c4cc(-c5ccc(C)cc5)nn4ccn3c2=O)c(OC)c1	9.2	7.88	-29.92
COc1ccc(NC(=O)Cn2nc3c(Oc4ccc(C)cc4)nccn3c2=O)cc1Cl	0.22	18.79	-4.53
